Assay outcomes from PubChem.
APOBEC3G inh: APOBEC3G DNA deaminase inhibitors, primary screen, biochemical, fluorescence, single-stranded DNA substrate, uHTS. DNA dC->dU-editing enzyme APOBEC-3G (Homo sapiens), Q9HC16. recombinant A3G, ssDNA deamination FAM/TAMRA fluorescence. hit rate 0.28% among 330,000. inhibition, % at 20 µM;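 active means inhibition of at least 40% at 20 µM, with no more than 30% in the related APOBEC3A deaminase screen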
APOBEC3A inh: APOBEC3A ssDNA deaminase inhibitors, primary screen, selectivity assay for APOBEC3G inhibitor project, biochemical, FAM/TAMRA oligo cleavage fluorescence | DNA dC->dU-editing enzyme APOBEC-3A (Homo sapiens), P31941 | recombinant A3A, FAM/TAMRA ssDNA deamination fluorescence | inhibition, % at 20 µM | hit rate 0.41% among 330,000;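 active means at least 40% inhibition at 20 µM here, with at most 30% in a related deaminase screen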
Target sequence (P31941 whole entry, looked up): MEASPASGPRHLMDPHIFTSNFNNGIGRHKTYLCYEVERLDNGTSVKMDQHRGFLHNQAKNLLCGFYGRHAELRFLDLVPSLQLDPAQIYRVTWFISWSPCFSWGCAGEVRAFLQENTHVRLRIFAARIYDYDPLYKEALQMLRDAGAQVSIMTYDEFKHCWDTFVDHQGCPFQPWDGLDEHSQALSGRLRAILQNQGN
PolyA inh: polyadenylation inhibitors in yeast reporter cells, primary screen, luminescence, S. cerevisiae; activity score, % at 12 µM; AID 1875, 2009; hit rate 0.02% among 300,000; S. cerevisiae SKY197-pL101 polyadenylation reporter, beta-gal luminescence; efflux-impaired pdr1/pdr3 knockout yeast; score 100 = 6 SD above DMSO;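 active means lowest replicate activity score at least 50, where 100 means six control SD above control mean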;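 further: yeast exposed to compound for 9 h at 30 °C; higher score means more reporter readthrough which indicates perturbed polyadenylation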
NALP1 inh: NALP1 inflammasome inhibitors in reconstituted yeast, colorimetric, S. cerevisiae, triplicate retest; S. cerevisiae NALP1/ASC/caspase-1 growth, X-gal OD620, 72 h; inhibition, % at 10 µM; hit rate 0.61% among 280,000; in the data active means inhibition mostly above about 24%, no sharp cut-off; inactive means mostly below about 32%
APOBEC3A confirm: APOBEC3A deaminase inhibitors, retest, confirmation, selectivity assay for APOBEC3G inhibitor project, biochemical, single concentration, fluorescence readout; inhibition, % at 20 µM; hit rate 63% among 1,400; shares compounds with APOBEC3A inh; recombinant A3A, ssDNA deaminase UDG fluorescence assay; AID 493151, 2011;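 active means inhibition reaching a set limit, 80% of the first screen's cutoff, at 20 µM in any replicate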
UDG A3A counter: E. coli UDG inhibitors, confirmation, counter-screen for APOBEC3A inhibitor project, biochemical, single concentration, fluorescence, FAM/TAMRA oligo. inhibition, % at 20 µM. UDG counterscreen, FAM/TAMRA uracil oligo fluorescence. 1,000 tested, under 10 active. shares compounds with APOBEC3A inh; call rule not given here
APOBEC3G confirm: APOBEC3G deaminase inhibitor retest, confirmation, biochemical, fluorescence, single-stranded DNA substrate, single concentration. shares compounds with APOBEC3G inh. hit rate 72% among 890. recombinant A3G ssDNA deaminase, UDG/FAM-TAMRA fluorescence. inhibition, % at 20 µM. AID 493152, 2011;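 active means inhibition reaching a set limit in any replicate at 20 µM, the limit being 80% of the first screen's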
UDG ctr A3G: E. coli UDG inhibitors, confirmation, counter-screen for APOBEC3G inhibitor project, biochemical, single concentration, fluorescence, FAM/TAMRA oligo | shares compounds with APOBEC3G inh | 710 tested, under 10 active | inhibition, % at 20 µM | UDG counterscreen;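 active means compounds giving 40% or more inhibition at 20 µM in any one of the three replicates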;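 further: inhibitors lower the FAM signal released by uracil excision and alkaline cleavage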
Target sequence (P12295 whole entry, looked up): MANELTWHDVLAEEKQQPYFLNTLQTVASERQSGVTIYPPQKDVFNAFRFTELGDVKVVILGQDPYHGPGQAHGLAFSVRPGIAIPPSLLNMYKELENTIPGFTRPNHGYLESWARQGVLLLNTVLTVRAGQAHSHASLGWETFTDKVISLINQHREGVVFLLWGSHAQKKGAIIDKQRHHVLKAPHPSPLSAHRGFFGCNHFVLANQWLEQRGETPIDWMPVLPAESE
Large screens that a line does not name were inactive (follow-up assays come after a bar, where shown). Compounds with a hit are over-represented: about 1.2% of the library has one in this group of screens.

CCN(CC(=O)Nc1ccccc1C(F)(F)F)C(=O)C1CCC1	none (no result: NALP1 inh)
Cc1cc(C)n2nc[n+](C)c2n1	APOBEC3A inh 52.5 | APOBEC3A confirm 39.5 | UDG A3A counter inactive
CSc1ccccc1OCc1cc(C(=O)N(C)Cc2cnccn2)no1	none
O=C(O)c1ccccc1NS(=O)(=O)c1cccc(-n2sc3ccccc3c2=O)c1	APOBEC3G inh 78 | APOBEC3G confirm 87 | UDG ctr A3G inactive
Cc1ccc(C)c(N)c1	none (no result: PolyA inh, NALP1 inh)
O=C(Nc1nnc(COc2ccc(Cl)cc2)s1)C1CCCO1 (stereo not given)	APOBEC3G inh 45.1 | APOBEC3G confirm 20.8 | UDG ctr A3G inactive
CCOC(=O)c1ccc(NC(=O)CN2C(=O)CN(C(C)=O)C2=S)cc1	none
CCc1nnc(NC(=O)C2CCCO2)s1 (stereo not given)	none
COc1ccc(Cl)cc1NC(=O)C1COc2ccccc2O1 (stereo not given)	none
O=C(Nc1ccc(Cl)cc1)c1ccc2c(=O)n3c(nc2c1)CCCCC3	APOBEC3A inh 52 | APOBEC3A confirm inactive
CC(C)CCOCC(O)CCC(=O)NNC(=S)Nc1ccccc1 (stereo not given)	APOBEC3A inh 92 | APOBEC3A confirm inactive | UDG A3A counter inactive
O=C(O)C/C(=C\c1cc(Cl)c2c(c1)OCO2)c1nc2ccccc2s1	APOBEC3A inh 45 | APOBEC3A confirm 38 | UDG A3A counter inactive
Cc1ccc([N+](=O)[O-])cc1S(=O)(=O)Nc1ccc(C(=O)NCc2ccccn2)cc1	none (no result: NALP1 inh)
CCn1cc(-c2cc(C(F)(F)F)n3nc(C(=O)O)cc3n2)c(C)n1	APOBEC3A inh 54 | APOBEC3A confirm 29 | UDG A3A counter inactive
CC(=O)N1c2ccc(S(=O)(=O)N3CCC(C(=O)N4CCCC(C)C4)CC3)cc2CC1C (stereo not given)	none
CCN1CCN(c2ccc(NC(=O)c3ccc4c(c3)OCCO4)cc2C)CC1	APOBEC3A inh 74 (no result: PolyA inh, NALP1 inh) | APOBEC3A confirm 73 | UDG A3A counter inactive
O=C(Cc1noc2ccccc12)Nc1ccc2ccccc2c1	APOBEC3A inh 46.8 | APOBEC3A confirm inactive | UDG A3A counter inactive
CCCCCCCC[n+]1cccc(C(=O)N(CC)CC)c1	none
COC(=O)CCC(=O)Nc1sc(Cc2ccccc2)c(C)c1C(N)=O	APOBEC3G inh 44.5 | APOBEC3G confirm 57.0 | UDG ctr A3G inactive
CCOC(=O)c1c(NC(N)=O)sc(C)c1C	none
O=C(COC(=O)/C=C/c1ccco1)NCc1ccccc1Cl	none
CCN1CCN(c2ccc(NC(=O)c3ccccc3F)cc2Cl)CC1	none
Cc1cc(Br)ccc1SCC(=O)OCC(=O)NCc1ccco1	APOBEC3A inh 58.8 | APOBEC3A confirm 42.6
O=C(CSc1ccc([N+](=O)[O-])cc1)Nc1cccc(S(=O)(=O)Nc2ccccc2F)c1	APOBEC3G inh 44.4 | APOBEC3G confirm 23.1 | UDG ctr A3G inactive
C=CCn1c(-c2cccc(S(=O)(=O)N(CC)CC)c2)n[nH]c1=S	APOBEC3G inh 47 | APOBEC3G confirm 79 | UDG ctr A3G inactive
O=C(O)COc1ccc(/C=N/NC(=O)C(O)(c2ccccc2)c2ccccc2)cc1	none
C=CCn1c(C)c(/C=C/c2cc[n+](C)cc2)c2ccccc21	APOBEC3A inh 42 | APOBEC3A confirm 59 | UDG A3A counter inactive
CC(C)(C)OC(=O)N1CCC2(CC1)Oc1ccc(F)cc1C(=O)C21CC(c2ccccc2)=NO1 (stereo not given)	none (no result: NALP1 inh)
CC(C)CC1NC(=O)c2ccccc2-n2c1nc1ccccc1c2=O (stereo not given)	none (no result: PolyA inh, NALP1 inh)
Cc1ccc2c(c1)S/C(=C/c1ccc[n+](C)c1)N2CCO	APOBEC3A inh 70.0 | APOBEC3A confirm 84.3 | UDG A3A counter inactive
CCC(=O)NC(Nc1c(C)n(C)n(-c2ccccc2)c1=O)C(Cl)(Cl)Cl (stereo not given)	none
O=C(O)c1cc2nc(-c3cccs3)cc(C(F)(F)F)n2n1	APOBEC3A inh 74 | APOBEC3A confirm 50 | UDG A3A counter inactive
Cc1cccc(C(=O)OCC(=O)NCCNC(=O)COC(=O)c2cccc(C)c2C)c1C	APOBEC3A inh 40 | APOBEC3A confirm inactive
CC(C)C(C(=O)NCC1CCCO1)N(C(=O)CNS(=O)(=O)c1ccccc1)c1ccc(F)cc1 (stereo not given)	none
Cc1ccc(-n2c(C)n[nH]c2=S)cc1	none (no result: APOBEC3G inh, APOBEC3A inh)
O=C(NCc1ccc2c(c1)OCO2)c1cc2ncc(Br)cn2n1	APOBEC3A inh 92.7 (no result: PolyA inh) | APOBEC3A confirm 82.7 | UDG A3A counter inactive
CCOC(=O)c1c(NC(=O)CCC(=O)O)sc2c1CCCCC2	APOBEC3G inh 40.4 | APOBEC3G confirm inactive
Cc1ccc(-c2csc3n[nH]c(=S)n23)cc1	APOBEC3G inh 60 | APOBEC3G confirm 82 | UDG ctr A3G inactive
COCCN(C(=O)CSc1n[nH]c(-c2ccccc2)n1)c1c(N)n(Cc2ccccc2)c(=O)[nH]c1=O	none (no result: NALP1 inh)
N/C(=N\OC(=O)Cc1ccc([N+](=O)[O-])cc1)c1ccc([N+](=O)[O-])cc1	APOBEC3A inh 53.4 | APOBEC3A confirm inactive | UDG A3A counter inactive
Cc1nnc(NC(=O)CSc2nccn2Cc2ccc(F)cc2)s1	none
CN(C)S(=O)(=O)c1cccc(NC(=O)CO/N=C(\N)c2ccccc2)c1	none (no result: NALP1 inh)
Cc1ccn(C)c(=N)c1	APOBEC3A inh 48.3 | APOBEC3A confirm 56.1 | UDG A3A counter inactive
O=C(O)c1ccccc1NS(=O)(=O)c1cccc(C(F)(F)F)c1	none
O=C(CCN1CCCCO1)N1CCCC(N2CCN(c3ccc(F)cc3)CC2)C1 (stereo not given)	none
O=Cc1cn(-c2ccccc2)nc1-c1cc2c(ccc3ccccc32)oc1=O	APOBEC3A inh 77 (no result: PolyA inh) | APOBEC3A confirm inactive | UDG A3A counter inactive
Cc1ccc(C)c(SCC(=O)OCC(=O)c2ccco2)c1	APOBEC3A inh 53.9 | APOBEC3A confirm 51.2 | UDG A3A counter inactive
